Laboratory results from PubChem BioAssay AID624330 (Southern Research Specialized Biocontainment Screening …, 2012).
Out of some 340,000 compounds screened, about 2,100 (0.62%) were called active. A selection follows. Entries with a potency or affinity are not part of this list. A number with no mark means an inactive call.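 Rule for the calls: active = first-screen hits whose inhibition reached a set limit at any dose in the follow-up dose series; inconclusive = inhibition above the set first-screen limit but never retested; inactive = the rest.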

Target: Rac GTPase-activating protein 1 (Homo sapiens) (UniProt Q9H0H5)
Sequence (Q9H0H5 whole entry, looked up): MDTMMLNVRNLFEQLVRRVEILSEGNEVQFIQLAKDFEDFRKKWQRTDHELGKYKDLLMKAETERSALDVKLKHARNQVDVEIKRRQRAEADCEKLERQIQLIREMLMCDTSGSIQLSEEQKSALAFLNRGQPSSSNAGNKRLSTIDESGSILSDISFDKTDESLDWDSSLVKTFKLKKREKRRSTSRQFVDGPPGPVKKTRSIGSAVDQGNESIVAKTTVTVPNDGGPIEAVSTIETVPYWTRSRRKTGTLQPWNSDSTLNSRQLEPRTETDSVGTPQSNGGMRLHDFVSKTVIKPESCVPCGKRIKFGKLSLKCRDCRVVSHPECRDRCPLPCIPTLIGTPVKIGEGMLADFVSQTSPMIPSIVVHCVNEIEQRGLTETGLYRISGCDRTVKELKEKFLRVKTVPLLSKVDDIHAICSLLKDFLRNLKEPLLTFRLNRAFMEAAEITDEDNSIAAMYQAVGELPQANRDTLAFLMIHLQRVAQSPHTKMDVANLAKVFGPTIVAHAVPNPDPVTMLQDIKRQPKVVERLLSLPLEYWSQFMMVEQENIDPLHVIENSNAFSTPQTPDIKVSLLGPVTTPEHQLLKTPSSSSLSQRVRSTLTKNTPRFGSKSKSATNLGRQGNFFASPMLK
Experiment: MgcRacGAP GTPase-activating activity inhibitors, confirmation, biochemical, ADP Hunter fluorescence, primary and confirmatory (AID 624330);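 note: fluorescence reports GDP produced by GAP-driven GTP hydrolysis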
Conditions: MgcRacGAP-stimulated Rac1 GTP hydrolysis, at 30 µM, active compounds read high, GST-tagged Rac1 F28L mutant substrate

SMILES | inhibition [%]
COC(=O)C1=C(C)N(CC2CCCO2)C(=O)C1 (stereo not given) | 4.38
O=C1/C(=C/c2ccc(O)cc2)SC(=S)N1CC1CCCO1 (stereo not given) | 31.1
O=C(N/N=C/c1ccc(-c2ccccc2C(=O)O)o1)c1cccs1 | 11.8
COc1ccc(-c2noc(-c3ccccc3C(=O)NCc3ccco3)n2)cc1 | 8.25
CCCNC(=O)CN1CCN(c2cc3ccccc3c(Cl)n2)CC1 | 4.31
CC(=O)Nc1ccc(Oc2nc(C(F)(F)F)nc3ccccc23)cc1 | 11.9
Cc1cccc(Oc2nc(-c3ccccn3)nc3ccccc23)c1 | 11.2
CC(C)(C)S(=O)(=O)N1C[C@@H]2CC/C=C\C/C(c3ccccc3)=C\2[C@H]1CCO | 6.06
C=C1CCN([C@@H](CC(C)C)C(=O)NCc2ccc(OC)cc2)S(=O)(=O)c2ccccc21 | 13.2
COc1ccc2ccccc2c1C1NC(=O)NC(C)=C1[N+](=O)[O-] (stereo not given) | 1.63
CN(CCCS(=O)(=O)[O-])c1ccc(/C=C/c2ccc3ccccc3[n+]2C)cc1 | 9.16
CC[n+]1c(/C=C/C=C/N(C(C)=O)c2ccccc2)sc2ccccc21 | 23.1
CCN(CC)c1ccc(/C=C/c2ccc3ccc(OC)cc3[n+]2CC)cc1 | 12.8
C[n+]1c(/C=C/c2ccc3c(c2)OCO3)ccc2ccccc21 | -4.73
CN(C)c1ccc(/C=C/c2nc3ccccc3s2)cc1 | 13.3
CC[n+]1c(/C=C/c2ccc(OC)c(OC)c2)ccc2ccccc21 | 11.3
COc1ccccc1N1CCN(C(=O)C(=O)c2cn(CC(=O)N3CCCCCC3)c3ccccc23)CC1 | 4.2
Cc1ccc2oc(=O)c3cnn(CC(=O)N(CCCN4CCOCC4)Cc4ccco4)c3c2c1 | 5.12
CCCN(CCC)CCNC(=O)CCC(=O)Nc1ccc2nc(N3CCN(C)CC3)cc(C)c2c1 | 26.7
CCCCNC(=O)CCC(=O)Nc1ccc2nc(N3CCN(C)CC3)cc(C)c2c1 | 11.9
CCN(C(=O)CN1C(=O)c2ccc([N+](=O)[O-])cc2C1=O)C1CCCCC1 | -1.26
COc1cccc(OCC(O)CNC2CCCC2)c1 (stereo not given) | -1.44
CCC(CC)CN1C(Nc2ccccc2)=NC[C@@H]1C | 1.3
C=CCc1cc(/C=C2/NC(=O)N(CC(=O)OC)C2=O)cc(OC)c1O | 10.1
O=C(CSc1nc(C2CCCCC2)n(-c2ccccc2)n1)NCC(F)(F)F | 8.72

SMILES | inhibition [%]
NC(=O)NC(=O)CSc1nc(C2CCCCC2)n(-c2ccccc2)n1 | 3.47
O=C(Nc1nccs1)C1CC(=O)N(CCc2ccc(F)cc2)C1 (stereo not given) | 6.31
Nc1nonc1-n1nnc(C(=O)N/N=C/c2cccc(Cl)c2)c1CN1CCCCCC1 | 3.77
C=CCOC1COC2C(OCC=C)COC12 (stereo not given) | 3.53
COc1ccc(OCCCNCCc2ccccc2)cc1 | 4.94
CC(=O)NCCOc1cccc2ccccc12 | -4.94
c1ccc(CCNCCOc2ccccc2)cc1 | 17.6
Cc1ccc(OCCCCNC(C)c2ccccc2)c(C)c1 (stereo not given) | 28.7
Cc1ccc(S(=O)(=O)N2CC=C(C(=O)NCc3ccccc3)CC2)cc1 | 6.07
CC(=O)c1ccc(NC(=O)C[n+]2ccccc2)cc1 | 10.2
CCOc1ccc(CCNC(=O)COC(=O)c2cc(OC)c(OC)cc2[N+](=O)[O-])cc1OCC | -1.41
Cc1ccc(NC(=O)CN(C)Cc2nc3ccccc3c(=O)[nH]2)c(Br)c1 | 4.68
COCCCNc1nc2cc(OC)c(OC)cc2c2nc(-c3ccccc3)nn12 | 2.71
CCOCCCNCc1ccc(OC)c(OC)c1 | 13.9
COCCNc1nc(=S)[nH]c2cc(OC)c(OC)cc12 | 15.3
CCOc1cc2nc(-c3ccc(OC)c(OC)c3)nc(NCCCN3CCOCC3)c2cc1OC | 18.4
CCCCn1c(N)c(N(CC(C)C)C(=O)CCNC(=O)c2ccccc2Cl)c(=O)[nH]c1=O | 6.4
CCOc1cc(C(=S)N2CCOCC2)ccc1OS(=O)(=O)c1ccc(OC)cc1 | 3.51
C[C@@H]1CN([C@H](C)CO)C(=O)CCCn2nncc2CO[C@H]1CN(C)S(=O)(=O)c1ccc2ccccc2c1 | 12.9
CCCCNC(=O)Cn1cnc2c(cnn2-c2ccc(C)cc2)c1=O | 6.17
Clc1nssc1=Nc1ccccc1 | 13.8
Clc1ccc(N=c2ssnc2Cl)cc1 | 14.7
O=C(N/N=C/c1ccc([N+](=O)[O-])o1)c1cc(-c2cccc(Br)c2)nc2ccccc12 | -2.15
Cn1c(=Nc2ccc(N3CCOCC3)cc2)ccc2ccccc21 | 16.1
C/C(=N\N=c1/sc2ccccc2n1C)c1ccc(N2CCOCC2)cc1 | 6.81
